Hits are enriched below; roughly 19% of the tested compounds scored in any of these assays.
AMA1-RON2 inh: qHTS for Inhibitors of AMA1-RON; Towards Development of Antimalarial Drug Lead: Primary Screen; Plasmodium falciparum AMA1 (3D7) - RON2 peptide interaction; AlphaScreen AMA1-biotinylated RON2 peptide binding; Potency, µM (top dose mostly 58.2 µM), for the others: top-dose activity change, negative = inhibition, most hits filed as inhibitors; 360,000 tested, 0.2% active;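 further: potency means the concentration at half of the fitted maximal effect; 0% = vehicle wells and -100% = peptide control; nearly all actives have a fitted effect of over 45% in size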
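AMA1 (3D7) with his tag at 25 nM final met compounds first, then biotinylated RON2 peptide at 25 nM; detection used donor plus acceptor beads, 10 µg/mL apiece, read by AlphaScreen after 30 min at room temperature.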
Pf growth 96h: Primary qHTS for delayed death inhibitors of the malarial parasite plastid, 96 hour incubation; Potency, µM (titrated, usually from 28.7 µM), inactives show at the highest dose activity change, negative = inhibition, actives largely listed as inhibitors; P. falciparum luciferase reporter growth, 96 h; 320,000 tested, 6.9% active; further: potency means the concentration at half of the fitted maximal effect; on the % scale 0 is the no-effect control and ±100 the full control effect
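Erythrocytes infected with luciferase-expressing P. falciparum were dispensed at 2% hematocrit and 0.05% parasitemia (final), then incubated with compounds 96 hours at 37 C in 5% CO2. Luminescence after detection reagent addition reported growth.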
Pf growth 48h: Primary qHTS for delayed death inhibitors of the malarial parasite plastid, 48 hour incubation | P. falciparum luciferase growth in erythrocytes, 48 h | Potency, µM (series often up to 28.7 µM), inactives show at the highest dose activity change, negative = inhibition, actives largely listed as inhibitors | 310,000 tested, 5.9% active | AID 504832, 2011; further: potency means the concentration at half of the fitted maximal effect; on the % scale 0 is the no-effect control and ±100 the full control effect
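First compound was added to culture medium, then infected red cells at 0.1% parasitemia and 2% hematocrit (final). After incubation at 37 C under 5% CO2, luciferase detection reagent was dispensed and light output recorded.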
SARS PLpro yeast: qHTS of Yeast-based Assay for SARS-CoV PLP | S. cerevisiae expressing SARS-CoV PLpro, growth rescue | Potency, µM (top dose mostly 32.9 µM), for inactives: at the highest dose activity, positive = growth rescue, hits mostly activators | 330,000 tested, 0.19% active | AID 485353, 2010; calls by dose curve; further: potency means the concentration at half of the fitted maximal effect; 0% is about no effect; nearly all actives have a fitted effect of over 55% in size
Shiga toxin inh: A qHTS for Small Molecule Inhibitors of Shiga Toxin. Vero cells, Shiga toxin protein synthesis inhibition reporter. inhibition, % at 38.7 µM. 290,000 tested, 9.2% active. AID 2315, 2010; in the data active means inhibition mostly above about 28%, no sharp cut-off; inactive means mostly below about 43%; further: 0% is about no effect
CHX counter: Cycloheximide Counterscreen for Small Molecule Inhibitors of Shiga Toxin. cell reporter, cycloheximide protein synthesis inhibition counterscreen. max response, %. 300,000 tested, 12% active. AID 2314, 2010; in the data active means max response mostly above about 13%, no sharp cut-off; inactive means mostly below about 14%; further: read at 38.3 µM for the half of the compounds with a filed dose; 0% is about no effect
An asterisk follows results filed as active; u = inconclusive; x = no result given; [ ] = remark or other dose. Unless noted, the call rests on the fitted dose curve; in most records, active means well fitted curve in the direction sought with a large enough effect; inconclusive means small, poorly fitted or top-dose-only effect, or another doubt; inactive means no such curve, though single readings can be large; an effect the other way counts as inactive or inconclusive.

SMILES	AMA1-RON2 inh	Pf growth 96h	Pf growth 48h	SARS PLpro yeast	Shiga toxin inh	CHX counter
O=C(CSC1=NC2(CCCCC2)N=C1c1ccccc1)Nc1ccc2c(c1)OCCO2	0%	u	10µM*	7%	19	7
CC1CCc2c(C(=O)NCc3ccccn3)csc2C1 (centres undefined)	64%	u	33%	-40%	161*	65*
COc1ccc(NC(=O)C2CCCN2C(=O)OCc2ccccc2)cc1 (centres undefined)	29%	10%	9%	2%	-5	1
Cc1ccc(NS(=O)(=O)c2ccc(C(=O)N3CCC3)cc2)cc1	-5%	-1%	u	-6%	x	x
Cc1ccccc1S(=O)(=O)Cc1ccc(C(=O)N2CCN(c3cccc(C)c3C)CC2)o1	-6%	x	u	-13%	-11	-2
N#Cc1ccccc1S(=O)(=O)N1CCN(C(=O)C2CC(=O)N(c3ccc4c(c3)OCCO4)C2)CC1 (centres undefined)	-10%[11.6 µM]	x	x	4%	x	x
COc1ccc(/C=N/NC(=O)c2cccc(Br)c2)cc1CSc1ccccn1	-3%	u	17%	21%	29	15
CC(C)(C)C(=O)Nc1ccccc1N1CCN(C(=O)c2ccc(Cl)cc2)CC1	-14%	u	10µM*	-6%	-2	1
CC1(C)CC(c2nc(-c3ccc(Cl)cc3)cs2)CCS1 (centres undefined)	24%	29%	9%	-14%	-7	10
CCCCOC(=O)Nc1ccc(N2CCOCC2)cc1	-14%	33%	394%	12%	80*	29*
COC(=O)c1sccc1NC(=S)N1CCN(C)CC1	-8%	u	u	2%	-3	-2
Cc1ccc(-c2nc3ccccc3s2)cc1NC(=S)NC(=O)/C=C/c1ccco1	-5%	165%	130%	11%	63*	29*
Cn1c(=O)n(Cc2ccccc2F)c(=O)c2c1nc1n2CCN1Cc1ccco1	-23%	8.3µM*	u	1%	-13	4
CCc1nc2ccccc2n1CCC(=O)O	-6%	u	4%	12%	-4	-4
CCC(C)c1ccccc1N1CC(C(=O)Nc2ccc(C)c(S(=O)(=O)N3CCOCC3)c2)CC1=O (centres undefined)	6%	u	13µM*	2%	x	x
COc1ccc(CN2C(=NC(=O)COc3ccccc3)SC3CS(=O)(=O)CC32)cc1 (centres undefined)	10%	u	u	2%	-8	-3
CCOc1ccc(NC2=CC(=O)CC(c3ccco3)C2)cc1 (centres undefined)	-4%	19%	u	-1%	33	11
CC1CCN(c2c(NCC3CCC(C(=O)NCCC4=CCCCC4)CC3)c(=O)c2=O)CC1 (centres undefined)	-6%	u	7.4µM*	-1%	-3	4
CC(C)CCn1cnc2c(cnn2-c2ccc(F)cc2)c1=O	-1%	x	112%	4%	60*	36*
O=C(N/N=C\c1ccc2c(c1)OCO2)c1cncc(Br)c1	22%	1%	19%	2%	60*	23*
Cc1nc(NCCc2ccccc2)sc1C(=O)O	1%	111%	137%	-2%	41*	21
Cc1cc(=O)oc2c1ccc1oc(/C(=N/O)c3ccccc3)c(C)c12	-21%	x	1.7µM*	-3%	-2	6
CCN(CC)c1ccc(/C=N/Nc2ccc(C)cc2)c(O)c1	u	u	-4%	u	24	10
COc1ccc(-n2c(SCC(=O)N(C)c3ccccc3)nc3c([nH]c4ccccc43)c2=O)cc1OC	-18%	4.7µM*	8.3µM*	-1%	6	-2
COc1ccccc1N(C)S(=O)(=O)c1ccc(C(=O)Nc2cc(OC)c(OC)c(OC)c2)cc1	-4%	x	x	x	x	x
COc1ccc(-n2nnnc2CNC(=O)c2c(-c3ccccc3Cl)noc2C)cc1	-2%	x	x	x	x	x
COc1ccc(-c2coc3c(C(=O)Nc4cccnc4)cccc23)c(C)c1	-9%	x	x	x	x	x
COc1ccc(CNC(=O)c2sc(=O)n(Cc3ccccc3OC)c2C)cc1	-6%	x	x	x	x	x
